# From PubChem BioAssay (NCI)
# Several values for one entry are separate records, joined by “and”; a condition that tells them apart may be missing. Equal values may be shown once. This is part of a sample that, as a whole, favours compounds with a hit. Of some 83,000 tested, about 20% had one in any assay.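 Step 1: grow cells in 96-well plates. Step 2: add test compound at a single concentration. Step 3: incubate 48 h. Step 4: record percent growth.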 Unmarked numbers belong to inactive results. Activity calls are given as the source filed them. Rule for the calls: active = growth percent below 10; inactive = the rest.
# System: SK-MEL-5 melanoma
# Assay: NCI-60 one-dose screen, 48 h (100 = growth as untreated, 0 = no growth, -100 = all killed)
# Conditions: 10 µM unless noted
row,SMILES,growth
1,Oc1cccc2cccnc12,97.2% and 99.9% and 110%
2,COc1ccccc1/C=C(/C)[N+](=O)[O-],80.3% and 102%
3,CC1=C2C(=O)[C@H]3[C@@H](CC=C4C[C@@H](O)CC[C@@]43C)[C@@H]2CC[C@]12O[C@@H]1C[C@H](C)CN[C@H]1[C@H]2C,96.8%
4,Cc1cc(N=Nc2ccccc2C)ccc1N,79.3%
5,COc1ccc(OC)c(/C=C/[N+](=O)[O-])c1,-16.2% (active)
6,CC[C@](O)(C(=O)O)c1cc2n(c(=O)c1CO)Cc1cc3ccccc3nc1-2,-94.2% (active)
7,Cc1c(N)nc([C@H](CC(N)=O)NC[C@H](N)C(N)=O)nc1C(=O)N[C@H](C(=O)N[C@H](C)[C@@H](O)[C@H](C)C(=O)N[C@H](C(=O)NCCc1nc(-c2nc(C(=O)NCCC[S+](C)C)cs2)cs1)[C@@H](C)O)C(OC1OC(CO)C(O)C(O)C1OC1OC(CO)C(O)C(OC(N)=O)C1O)c1cnc[nH]1 (some centres undefined),34.1% [2.5 µM]
8,CC[C@@]1(O)C(=O)OCc2c1cc1n(c2=O)Cc2cc3ccccc3nc2-1,-83.9% (active)
9,Oc1cc[c]([Hg][Cl])cc1,74.5%
10,CCC1(O)CC(OC2CC(N(C)C)C(OC3CC4OC5CC(=O)C(C)OC5OC4C(C)O3)C(C)O2)c2c(cc3c(c2O)C(=O)c2c(O)ccc(O)c2C3=O)C1C(=O)OC (centres undefined),-87.3% (active)
11,O=C1c2ccccc2C(=O)C(Cl)C1Cl (centres undefined),86.3%
12,Cc1ccc(C(=O)OC(C(=O)O)C(OC(=O)c2ccc(C)cc2)C(=O)O)cc1 (centres undefined) (tested in a mixture with another compound),14.7%
13,CCCCCCCCCCCC1CCCC(C)N1 (centres undefined),97%
14,CC(=O)O[C@H]1C[C@@H]2OC3C=C(C)CCC3(C)[C@@]1(C)[C@@]21CO1 (some centres undefined),-47.8% (active) and -66.8% (active)
15,CC[C@@]1(O)C[C@H](OC2CC(N(C)C)C(OC3CC(O)C(OC4CCC(=O)C(C)O4)C(C)O3)C(C)O2)c2c(cc3c(c2O)C(=O)c2c(O)ccc(O)c2C3=O)[C@H]1C(=O)OC (some centres undefined),-24.9% (active)
16,C[C@H]1CCC/C=C/[C@@H]2C[C@H](O)C[C@H]2[C@H](O)/C=C/C(=O)O1,-96.7% (active)

# System: UACC-62 melanoma
# Assay: as above
# Conditions: 10 µM
row,SMILES,growth
1,CC[C@@]1(O)C[C@H](OC2CC(N(C)C)C(O)C(C)O2)c2c(O)c3c(c(O)c2[C@H]1OC1CC(N(C)C)C(O)C(C)O1)C(=O)c1cccc(O)c1C3=O (some centres undefined),-63.2% (active)
2,COC1CC(CC2CCC(C)C(C(C)C(=O)O)O2)OC2(OC(C)(C3CCC(C)(C4OC(C5OC(O)(CO)C(C)CC5C)CC4C)O3)CC2C)C1C (centres undefined),-98.8% (active)
3,CCC(=O)OC1CCn2c1nc1c2C(=O)C(C)=C(N2CC2)C1=O (centres undefined),-67.8% (active)
4,CO[C@H](/C(C)=C/C=C/C(C)=C/c1coc(C)n1)[C@H](C)[C@H]1C[C@@H](O)[C@@]2(C)O[C@H]2/C=C/[C@@H](C)[C@@H]2C[C@@H](CC(=O)O2)C[C@H]2O[C@@H]2C(=O)O1,8.74% (active)
5,CC1=C(CO)C2=C(C)C3(CC3)[C@@](C)(O)C(=O)C2=C1,-81.5% (active)
6,COC1=C(C)C(=O)C2=C(C1=O)C(CO)N1C(C#N)C3CC4C(C1C2N1CCOC41)N3C (centres undefined),-81.2% (active)
7,CC[n+]1c(-c2ccccc2)c2cc(N)ccc2c2ccc(N)cc21,-81.3% (active)
8,CN1CCN(c2ccc([N+](=O)[O-])c3no[n+]([O-])c23)CC1,-58.8% (active)
9,COc1cccc2c1cc([N+](=O)[O-])c1c(C(=O)O)cc3c(c12)OCO3,84.3% and 96.5%
10,CCOC(=O)C(NC(=O)C(Cc1ccc(N(CCCl)CCCl)cc1)NC(C)=O)C(C)C (centres undefined),83.1%
11,C[C@]12CC[C@H](O)CC1=CC[C@@H]1[C@@H]2CC[C@]2(C)C(=O)CC[C@@H]12,92.9%
12,NCCc1ccc(OCc2ccccc2)c(OCc2ccccc2)c1,95.9%
13,S=C(SSC(=S)N1CCCCC1)N1CCCCC1,96.7%
14,Oc1cccc2cccnc12,97.2% and 94.1%
15,COc1ccccc1/C=C(/C)[N+](=O)[O-],58.1% and 103%
16,CC1=C2C(=O)[C@H]3[C@@H](CC=C4C[C@@H](O)CC[C@@]43C)[C@@H]2CC[C@]12O[C@@H]1C[C@H](C)CN[C@H]1[C@H]2C,112%
17,Cc1cc(N=Nc2ccccc2C)ccc1N,74%
18,COc1ccc(OC)c(/C=C/[N+](=O)[O-])c1,-22.3% (active)
19,CC[C@](O)(C(=O)O)c1cc2n(c(=O)c1CO)Cc1cc3ccccc3nc1-2,-68.6% (active)
20,CC[C@@]1(O)C(=O)OCc2c1cc1n(c2=O)Cc2cc3ccccc3nc2-1,-49.1% (active)
21,Oc1cc[c]([Hg][Cl])cc1,92.1%
22,CCC1(O)CC(OC2CC(N(C)C)C(OC3CC4OC5CC(=O)C(C)OC5OC4C(C)O3)C(C)O2)c2c(cc3c(c2O)C(=O)c2c(O)ccc(O)c2C3=O)C1C(=O)OC (centres undefined),-72.5% (active)
23,O=C1c2ccccc2C(=O)C(Cl)C1Cl (centres undefined),70.9%
24,Cc1ccc(C(=O)OC(C(=O)O)C(OC(=O)c2ccc(C)cc2)C(=O)O)cc1 (centres undefined) (tested in a mixture with another compound),45%
25,CCCCCCCCCCCC1CCCC(C)N1 (centres undefined),88.2%
26,CC(=O)O[C@H]1C[C@@H]2OC3C=C(C)CCC3(C)[C@@]1(C)[C@@]21CO1 (some centres undefined),-16.6% (active) and -10.1% (active)
27,CC[C@@]1(O)C[C@H](OC2CC(N(C)C)C(OC3CC(O)C(OC4CCC(=O)C(C)O4)C(C)O3)C(C)O2)c2c(cc3c(c2O)C(=O)c2c(O)ccc(O)c2C3=O)[C@H]1C(=O)OC (some centres undefined),-72.9% (active)
28,C[C@H]1CCC/C=C/[C@@H]2C[C@H](O)C[C@H]2[C@H](O)/C=C/C(=O)O1,20.9%
